Experimental data taken from PubChem BioAssay (Tox21).
Results filed as inconclusive are left out. Entries that show only a call come without a potency. Unmarked numbers belong to inactive results. Activity calls are given as the source filed them. Unless noted, the call rests on the fitted dose curve; in most records, active means well fitted curve in the direction sought with a large enough effect in the repeat runs; inconclusive means weak or mixed curves; inactive means no such curve, though single readings can be large; an effect the other way counts as inactive or inconclusive.

Assays:
[1] = qHTS assay to identify small molecule antagonists of the thyroid receptor (TR) signaling pathway - cell viability counter screen (AID 743064); further: nearly all actives have a fitted effect of over 50% in size; further: potency means the concentration at half of the fitted maximal effect
In short: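 Compounds were tested on GH3.TRE-Luc cells in the presence of T3 at 1 nM final. Following 23.5 h at 37 °C, cell viability was quantified by CellTiter-Fluor.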

[2] = qHTS assay to identify small molecule antagonists of the thyroid receptor (TR) signaling pathway (AID 743065); further: nearly all actives have a fitted effect of over 55% in size; further: potency means the concentration at half of the fitted maximal effect
In short: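 GH3.TRE-Luc rat pituitary cells carrying two TR response elements driving luciferase were plated for 4 h, given compound plus 1 nM T3 (final), and incubated 23.5 h at 37 C. ONE-Glo luminescence measured reporter inhibition; CellTiter-Fluor fluorescence tracked cytotoxicity.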

[3] = qHTS assay to identify small molecule antagonists of the estrogen receptor alpha (ER-alpha) signaling pathway - cell viability counter screen (AID 743074; calls by dose curve;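 further: HEK293 cells carrying ER-alpha-UAS-bla reporter stimulated with 17beta-estradiol; nearly all actives have a fitted effect of over 45% in size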)
[4] = biological target: Estrogen receptor (Homo sapiens) (UniProt P03372); test: qHTS assay to identify small molecule agonists of the estrogen receptor alpha (ER-alpha) signaling pathway (AID 743075; calls by dose curve;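 further: HEK293 GripTite cells with ER-alpha and UAS-driven beta-lactamase reporter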)
Estrogen receptor (Homo sapiens), sequence (P03372 whole entry, looked up): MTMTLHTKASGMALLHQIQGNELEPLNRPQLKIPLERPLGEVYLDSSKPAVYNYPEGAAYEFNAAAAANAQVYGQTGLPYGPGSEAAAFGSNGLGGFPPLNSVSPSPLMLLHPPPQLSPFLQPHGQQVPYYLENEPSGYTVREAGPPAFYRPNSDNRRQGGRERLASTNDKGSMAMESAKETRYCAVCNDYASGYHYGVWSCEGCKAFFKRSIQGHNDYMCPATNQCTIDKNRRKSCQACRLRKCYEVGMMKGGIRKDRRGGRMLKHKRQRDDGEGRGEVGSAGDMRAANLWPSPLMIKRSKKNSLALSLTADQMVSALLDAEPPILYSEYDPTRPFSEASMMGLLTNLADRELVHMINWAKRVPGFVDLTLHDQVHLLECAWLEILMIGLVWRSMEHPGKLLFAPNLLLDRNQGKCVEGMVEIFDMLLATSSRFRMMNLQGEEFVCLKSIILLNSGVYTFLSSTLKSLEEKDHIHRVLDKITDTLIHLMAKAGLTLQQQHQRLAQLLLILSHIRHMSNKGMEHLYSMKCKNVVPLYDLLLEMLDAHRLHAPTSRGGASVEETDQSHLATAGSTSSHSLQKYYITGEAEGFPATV

[5] = qHTS assay to identify small molecule antagonists of the estrogen receptor alpha (ER-alpha) signaling pathway using the BG1 cell line (AID 743080; calls by dose curve;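 further: BG1 cells stimulated with 17beta-estradiol alongside compound; nearly all actives have a fitted effect of over 25% in size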; further: potency means the concentration at half of the fitted maximal effect)
In short: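 Endogenous full-length ER-alpha in BG1-Luc-4E2 cells drives a stably integrated 4×ERE luciferase gene; compounds were tested against 17beta-estradiol over 21.5 h, with luminescence and multiplexed viability fluorescence recorded.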

[6] = qHTS assay to identify small molecule antagonists of the estrogen receptor alpha (ER-alpha) signaling pathway using the BG1 cell line - cell viability counter screen (AID 743081);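 further: compound given together with 17beta-estradiol as the ER stimulus; nearly all actives have a fitted effect of over 45% in size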
[7] = qHTS assay to identify aromatase inhibitors - cell viability counter screen (AID 743084);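 further: cells stimulated with testosterone during compound exposure; nearly all actives have a fitted effect of over 55% in size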
[8] = qHTS assay to identify small molecule that activate the aryl hydrocarbon receptor (AhR) signaling pathway - cell viability counter screen (AID 743086);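 further: HepG2 liver cells carrying the AhR DRE luciferase reporter; nearly all actives have a fitted effect of over 45% in size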
In short: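 HepG2-AhR-luc (HG2L7.5c1) cells, 4000/well, were preincubated 5 h at 37C, exposed to compound in qHTS format for 24 hr at 37C, then given CellTiter-Fluor for 30 min; viability was read as fluorescence in the reporter wells.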

[9] = qHTS assay to identify small molecule antagonists of the peroxisome proliferator-activated receptor gamma (PPARg) signaling pathway - cell viability counter screen (AID 743194); conditions: Potency: co-treated with 50 nM rosiglitazone; further: nearly all actives have a fitted effect of over 55% in size
In short: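 PPARg-UAS-bla HEK293H cells were plated, rested 5 h at 37 C, then treated with compounds plus rosiglitazone (50 nM final) for 17 h at 37 C; viability was then read by CellTiter-Glo luminescence after 30 min at room temperature.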

[10] = qHTS assay for small molecule agonists of the antioxidant response element (ARE) signaling pathway - cell viability counter screen (AID 743203; calls by dose curve; further: nearly all actives have a fitted effect of over 55% in size)
In short: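 Viability counter screen: CellTiter-Glo luminescence, read after 30 min at room temperature, in ARE-bla HepG2 wells. Compound exposure lasted 16 h at 37C/5% CO2, following a 5 h pre-incubation of the cells after plating.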

[11] = qHTS assay for small molecule activators of the heat shock response signaling pathway - cell viability counter screen (AID 743209); further: nearly all actives have a fitted effect of over 50% in size; further: potency means the concentration at half of the fitted maximal effect
In short: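 Cytotoxicity counter screen run in the same wells as the heat-shock bla reporter assay: HeLa HSE-bla cells, 5 h compound exposure at 37 C, viability read by CellTiter-Glo luminescence.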

[12] = system: thyroid hormone receptor (rat, GH3 cells); test: qHTS assay to identify small molecule agonists of the thyroid receptor (TR) signaling pathway (AID 743066; calls by dose curve)
Aromatase (Homo sapiens) = Aromatase (Homo sapiens) (UniProt P11511); test: qHTS assay to identify aromatase inhibitors (AID 743083); further: nearly all actives have a fitted effect of over 55% in size
Aromatase (Homo sapiens), sequence (P11511 whole entry, looked up): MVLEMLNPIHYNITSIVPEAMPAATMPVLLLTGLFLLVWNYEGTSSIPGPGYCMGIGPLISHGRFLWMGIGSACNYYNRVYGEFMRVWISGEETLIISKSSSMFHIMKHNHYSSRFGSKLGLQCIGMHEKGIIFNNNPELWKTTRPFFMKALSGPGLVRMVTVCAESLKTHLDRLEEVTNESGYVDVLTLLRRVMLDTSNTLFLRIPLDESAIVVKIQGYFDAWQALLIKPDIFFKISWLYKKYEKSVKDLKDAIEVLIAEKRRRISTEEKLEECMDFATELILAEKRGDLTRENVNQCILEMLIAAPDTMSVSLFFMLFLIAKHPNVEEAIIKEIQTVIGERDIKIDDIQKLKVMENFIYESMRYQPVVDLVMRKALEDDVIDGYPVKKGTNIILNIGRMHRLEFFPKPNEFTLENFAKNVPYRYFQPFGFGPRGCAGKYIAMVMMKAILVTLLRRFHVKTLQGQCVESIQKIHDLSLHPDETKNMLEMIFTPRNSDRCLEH

[13] = biological target: Peroxisome proliferator-activated receptor gamma (Homo sapiens) (UniProt P37231); test: qHTS assay to identify small molecule agonists of the peroxisome proliferator-activated receptor gamma (PPARg) signaling pathway (AID 743094; active means well fitted activation curve with a large enough effect in the signal ratio in the repeat runs, not every such curve was filed as active; the % refers to the signal ratio)
Peroxisome proliferator-activated receptor gamma (Homo sapiens), sequence (P37231 whole entry, looked up): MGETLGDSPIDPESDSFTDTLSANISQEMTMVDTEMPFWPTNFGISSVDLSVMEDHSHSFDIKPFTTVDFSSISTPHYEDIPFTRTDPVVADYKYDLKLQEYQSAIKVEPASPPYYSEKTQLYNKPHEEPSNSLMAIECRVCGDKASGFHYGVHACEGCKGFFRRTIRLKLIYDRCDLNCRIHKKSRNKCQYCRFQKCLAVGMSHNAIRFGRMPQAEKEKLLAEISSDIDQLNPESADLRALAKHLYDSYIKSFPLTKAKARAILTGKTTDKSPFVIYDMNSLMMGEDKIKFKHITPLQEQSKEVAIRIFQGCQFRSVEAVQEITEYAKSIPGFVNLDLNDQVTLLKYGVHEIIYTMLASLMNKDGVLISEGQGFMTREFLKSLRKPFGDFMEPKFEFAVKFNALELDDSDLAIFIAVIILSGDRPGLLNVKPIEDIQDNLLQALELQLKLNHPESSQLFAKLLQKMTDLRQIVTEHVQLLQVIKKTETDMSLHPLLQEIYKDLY
In short: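 Agonist activity was taken from a beta-lactamase reporter (FRET substrate, 1 h at room temperature) in HEK293H cells carrying a PPARg UAS-bla construct. Compounds in DMSO were incubated 17 h at 37C after a 5 h cell pre-incubation.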

[14] = biological target: Peroxisome proliferator-activated receptor gamma (Homo sapiens) (UniProt P37231); test: qHTS assay to identify small molecule antagonists of the peroxisome proliferator-activated receptor gamma (PPARg) signaling pathway (AID 743191; calls by dose curve; further: nearly all actives have a fitted effect of over 30% in size)
In short: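 GeneBLAzer PPARg UAS-bla HEK293H cells carrying a UAS-driven beta-lactamase reporter were plated at 3000 cells/well, preincubated 5 h at 37C, then given compound for 17 h at 37C; LiveBLAzer B/G FRET substrate was read after 1 h at room temperature.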

[15] = qHTS assay for small molecule agonists of the antioxidant response element (ARE) signaling pathway (AID 743202; active means well fitted activation curve with a large enough effect in the signal ratio in the repeat runs, not every such curve was filed as active; the % refers to the signal ratio)
In short: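 Following a 16 h, 37 C exposure of reporter HepG2 cells (ARE-driven beta-lactamase, 2,000 cells/well) to compounds, FRET substrate was applied for 2 h at room temperature and fluorescence intensity recorded.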

[16] = qHTS assay for small molecule activators of the heat shock response signaling pathway (AID 743210; active means well fitted activation curve with a large enough effect in the signal ratio in the repeat runs, with a control signal flat, not every such curve was filed as active; the % refers to the signal ratio)
In short: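 Heat shock element–beta-lactamase HeLa reporter cells; qHTS with compounds for 5 h at 37 C; detection by FRET substrate fluorescence after 2.5 h at RT.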

[17] = biological target: Estrogen receptor (Homo sapiens) (UniProt P03372); test: qHTS assay to identify small molecule antagonists of the estrogen receptor alpha (ER-alpha) signaling pathway (AID 743069; active means well fitted curve in the direction sought with a large enough effect in the signal ratio in the repeat runs, not every such curve was filed as active; the % refers to the signal ratio)
In short: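 A 17beta-estradiol challenge was applied right after compound transfer to ER-alpha-UAS-bla HEK293 cells previously kept in charcoal-stripped serum. Plates stood 18 hr at 37C and 5% CO2; fluorescence was read following 2 hr FRET substrate loading at room temperature.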

[18] = biological target: Estrogen receptor (Homo sapiens) (UniProt P03372); test: qHTS assay to identify small molecule agonists of the estrogen receptor alpha (ER-alpha) signaling pathway using the BG1 cell line (AID 743079); conditions: BG1Luc4E2 cells, ERE-luciferase agonist, 22 h; for activation: at 70.3 µM (top of the series); further: potency means the concentration at half of the fitted maximal effect; on all read-outs here: nearly all actives have a fitted effect of over 20% in size
[19] = biological target: Aryl hydrocarbon receptor (Homo sapiens) (UniProt P35869); test: qHTS assay to identify small molecule that activate the aryl hydrocarbon receptor (AhR) signaling pathway (AID 743085);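 further: HG2L7.5c1 human HepG2 liver cells with stably integrated DRE-driven firefly reporter; nearly all actives have a fitted effect of over 15% in size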
Aryl hydrocarbon receptor (Homo sapiens), sequence (P35869 whole entry, looked up): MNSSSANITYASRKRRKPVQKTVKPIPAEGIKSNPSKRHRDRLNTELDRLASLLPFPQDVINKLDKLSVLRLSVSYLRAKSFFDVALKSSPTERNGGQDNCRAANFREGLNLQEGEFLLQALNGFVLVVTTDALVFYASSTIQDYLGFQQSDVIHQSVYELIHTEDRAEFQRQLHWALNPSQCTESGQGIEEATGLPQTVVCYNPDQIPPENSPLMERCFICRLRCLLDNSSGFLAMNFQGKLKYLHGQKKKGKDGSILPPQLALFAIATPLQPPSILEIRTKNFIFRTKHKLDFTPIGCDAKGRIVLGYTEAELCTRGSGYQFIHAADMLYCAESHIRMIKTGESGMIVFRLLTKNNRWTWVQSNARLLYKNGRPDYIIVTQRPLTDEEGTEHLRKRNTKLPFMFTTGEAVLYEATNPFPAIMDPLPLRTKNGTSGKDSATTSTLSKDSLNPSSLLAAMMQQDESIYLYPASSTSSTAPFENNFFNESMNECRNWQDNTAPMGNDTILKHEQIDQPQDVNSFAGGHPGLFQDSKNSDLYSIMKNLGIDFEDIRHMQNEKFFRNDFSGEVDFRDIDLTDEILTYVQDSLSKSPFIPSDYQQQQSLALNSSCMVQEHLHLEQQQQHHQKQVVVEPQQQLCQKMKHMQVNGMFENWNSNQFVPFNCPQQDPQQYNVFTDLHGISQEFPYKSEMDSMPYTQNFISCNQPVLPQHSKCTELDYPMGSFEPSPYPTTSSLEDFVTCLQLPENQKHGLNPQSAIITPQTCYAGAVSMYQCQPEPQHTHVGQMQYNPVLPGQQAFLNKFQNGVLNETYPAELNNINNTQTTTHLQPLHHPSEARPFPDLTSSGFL
In short: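 24 h compound exposure, 37C, HepG2-derived HG2L7.5c1 cells with DRE-responsive luciferase. Readouts: fluorescence viability, then luminescence at room temperature after 30 min.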

For `C=CCC1=C(C)[C@@H](OC(=O)[C@@H]2[C@@H](C=C(C)C)C2(C)C)CC1=O`, the Potency [1] was 61.1 µM (active), the Potency [2] was 61.1 µM (active) and the outcome [3] was “inactive”. The Potency [4] was “inactive”, the Potency [5] was 54.5 µM (active) and the Potency [6] was “inactive”. For the same molecule, the Potency [7] was “inactive”, the outcome [8] was “inactive” and the Potency [9] was “inactive”. For the same molecule, the Potency [10] was “inactive” and the Potency [11] was 49 µM (active).

In the case of `CCOC(=O)NC(=S)Nc1ccccc1NC(=S)NC(=O)OCC`, the Potency [1] is reported as “inactive”, the Potency [2] is reported as 54.5 µM (active) and the Potency [12] is reported as “inactive”. The Potency [6] was “inactive”, the Potency (Aromatase (Homo sapiens)) was “inactive” and the Potency [7] was “inactive”. The outcome [8] was “inactive”, the outcome [13] was “inactive” and the Potency [14] was “inactive”. The Potency [9] was “inactive”, the Potency [15] was “inactive” and the Potency [10] was “inactive”. For the same molecule, the Potency [11] was “inactive” and the outcome [16] was “inactive”.

For `CC1(C)C(=O)NC(=O)NC1=O`, the Potency [1] was “inactive”, the Potency [12] was “inactive” and the Potency [17] was “inactive”. The Potency [4] was “inactive”, the activation [18] was -7.44% and the Potency [5] was “inactive”. The Potency [6] was “inactive”, the Potency (Aromatase (Homo sapiens)) was “inactive” and the Potency [7] was “inactive”. The outcome [8] was “inactive”, the outcome [13] was “inactive” and the Potency [9] was “inactive”. For the same molecule, the Potency [10] was “inactive”, the Potency [11] was “inactive” and the outcome [16] was “inactive”.

With `CCOP(=S)(OCC)SCSP(=S)(OCC)OCC` the Potency [1] was “inactive”, the Potency [12] was “inactive” and the Potency [17] was “inactive”. The outcome [3] was “inactive”, the Potency [4] was “inactive” and the Potency [18] was 38.6 µM (active). The Potency [5] was “inactive”, the Potency [6] was “inactive” and the Potency (Aromatase (Homo sapiens)) was “inactive”. The Potency [7] was “inactive”, the outcome [8] was “inactive” and the Potency [14] was “inactive”. For the same molecule, the Potency [9] was “inactive”, the Potency [10] was “inactive” and the outcome [16] was “inactive”.

In the case of `NC(=O)O`, the Potency [1] is reported as “inactive”, the Potency [12] is reported as “inactive” and the Potency [17] is reported as “inactive”. The outcome [3] was “inactive”, the Potency [4] was “inactive” and the activation [18] was -5.63%. For the same molecule, the Potency [5] was “inactive”, the Potency [6] was “inactive” and the Potency (Aromatase (Homo sapiens)) was “inactive”. The Potency [7] was “inactive”, the Potency [19] was “inactive” and the outcome [8] was “inactive”. For the same molecule, the Potency [9] was “inactive”, the Potency [15] was “inactive” and the Potency [10] was “inactive”.

In the case of `CCC1(c2ccccc2)C(=O)N=C(O)NC1=O` (stereo not given), the Potency [1] is reported as “inactive”, the Potency [2] is reported as “inactive” and the Potency [17] is reported as “inactive”. The outcome [3] was “inactive”, the Potency [4] was “inactive” and the activation [18] was -3.61%. For the same molecule, the Potency [5] was “inactive”, the Potency [6] was “inactive” and the Potency (Aromatase (Homo sapiens)) was “inactive”. The Potency [7] was “inactive”, the Potency [19] was “inactive” and the outcome [8] was “inactive”. For the same molecule, the outcome [13] was “inactive”, the Potency [14] was “inactive” and the Potency [9] was “inactive”. For the same molecule, the Potency [15] was “inactive”, the Potency [10] was “inactive” and the Potency [11] was “inactive”. The outcome [16] was “inactive”.

With `CCC#N` the Potency [1] was “inactive”, the Potency [2] was “inactive” and the Potency [12] was “inactive”. For the same molecule, the Potency [6] was “inactive”, the outcome [8] was “inactive” and the Potency [9] was “inactive”. For the same molecule, the Potency [15] was “inactive”, the Potency [10] was “inactive” and the Potency [11] was “inactive”. The outcome [16] was “inactive”.

In the case of `CNC(=O)O/N=C(\C)SC`, the Potency [1] is reported as “inactive”, the Potency [2] is reported as “inactive” and the Potency [12] is reported as “inactive”. For the same molecule, the Potency [6] was “inactive”, the Potency (Aromatase (Homo sapiens)) was “inactive” and the Potency [7] was “inactive”. The Potency [19] was “inactive”, the outcome [8] was “inactive” and the outcome [13] was “inactive”. For the same molecule, the Potency [14] was “inactive”, the Potency [9] was “inactive” and the Potency [15] was “inactive”. For the same molecule, the Potency [10] was “inactive”, the Potency [11] was “inactive” and the outcome [16] was “inactive”.

In the case of `COC(=O)c1ccccc1S(=O)(=O)NC(=O)N(C)c1nc(C)nc(OC)n1`, the Potency [1] is reported as “inactive”, the Potency [12] is reported as “inactive” and the Potency [17] is reported as “inactive”. For the same molecule, the outcome [3] was “inactive”, the Potency [4] was “inactive” and the Potency [5] was “inactive”. The Potency [6] was “inactive”, the Potency (Aromatase (Homo sapiens)) was “inactive” and the Potency [7] was “inactive”. For the same molecule, the outcome [8] was “inactive”, the outcome [13] was “inactive” and the Potency [14] was “inactive”. The Potency [15] was “inactive”, the Potency [10] was “inactive” and the Potency [11] was “inactive”. For the same molecule, the outcome [16] was “inactive”.
